Values joined by “and” are separate entries in the source; they are usually repeats but may differ in a detail not shown here. Identical values can stand only once. About 83,000 compounds went through this panel and 20% of them were active in at least one assay; those are over-represented in the sample as a whole.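 Step 1: grow cells in 96-well plates. Step 2: add test compound at a single concentration. Step 3: incubate 48 h. Step 4: record percent growth.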 Unmarked numbers belong to inactive results. Active and inactive are the calls of the source. Rule for the calls: active = growth percent below 10; inactive = the rest.

The test relates to M14 melanoma. The test is described as follows: NCI-60 one-dose screen, 48 h (100 = growth as untreated, 0 = no growth, -100 = all killed). The conditions noted are these: 10 µM unless noted.
Turning to `COc1ccc(NC2=C(I)C(=O)C(C)=C(C)C2=O)cc1`, the growth is 96.1%.
In the case of `CC(=O)Nc1cccc(-n2c(COc3ccc(Br)cc3)nc3ccccc32)c1` it was 109% and 108%.
In the case of `CCCSc1nnc(-c2sc3nc4ccccc4n3c2C)o1` it was 106%; in that of `Cc1ccc(C(=O)Nc2cc(-n3ccnc3)cc(C(F)(F)F)c2)cc1-n1cc(-c2cnc3cccnn23)nn1`, 25.4%; in that of `O=C(Nc1ccc(Cl)c(C(F)(F)F)c1)N1CCN(c2cc(-c3cn(-c4ccccc4)nc3-c3cccc(O)c3)ccn2)CC1`, -19.3% (active).
Turning to `COc1cccc(C(N)=Nc2ccc(OCCCCCCCCn3cncn3)cc2)c1`, the growth was 22.6%.
In the case of `Nc1nnc(-c2cncc(Br)c2)c(-c2c[nH]c3ccc(Br)cc23)n1` it was 44.5%.
Take `Nc1cc(-c2c[nH]c3ccc(Cl)cc23)nc2cc(-c3c[nH]c4ccccc34)nn12`: the growth is -25.8% (active).
On to `CN(C)CCOc1ccc(C(=O)C2[C@H](c3ccc(Cl)cc3)[C@@H](c3ccccc3)NC23C(=O)Nc2ccc(Cl)cc23)cc1` (stereo not given in full), for which the growth is -90.1% (active).
In the case of `O=C(NNC(=S)NC(=O)c1ccccc1)c1ccc(OCc2nc3ccc(Cl)cc3[nH]2)cc1` it was -54.5% (active); in that of `O=C(c1ccc(Cl)cc1)C1[C@H](c2ccccc2Cl)[C@@H](c2ccccc2)NC12C(=O)Nc1ccc(Br)cc12` (stereo not given in full), -88.5% (active).
`COc1ccc(CCC2NCCc3c(Br)c4c(c(OC)c32)OCO4)cc1` (stereo not given): the growth is -30.7% (active).
On to `O=C(Nc1ccc(Br)cc1)Nc1ccc(-c2ccc3c(c2)NC(=O)/C3=C\c2ccc[nH]2)cc1`, for which the growth was 32.3%.
In the case of `O=C(Nc1ccc(S(=O)(=O)N2CCCCC2)cc1)C(Cl)Cl` it was 112%; in that of `O=C(N/N=C/c1ccc(Br)o1)c1[nH]c2ccc(Br)cc2c1-c1ccccc1`, 6.88% (active).
In the case of `COc1cc(/C=C/C(=O)c2ccc(S(=O)(=O)NCCNc3nc(N(C)C)nc(N4CCOCC4)n3)cc2)cc(OC)c1OC` it was -54.7% (active).
In the case of `CCCCNC(=S)Nc1ccc(OCc2nc3ccc(Cl)cc3[nH]2)cc1` it was 39.1%; in that of `COc1ccc(-c2cc(C(=O)N=Nc3c(O)[nH]c4ccc(Cl)cc34)c3ccccc3n2)cc1OC`, 89.2%; in that of `NS(=O)(=O)c1cccc(Nc2nc(SCC(=O)c3ccc(F)cc3)nc3ccccc23)c1`, 23.3%.
Turning to `COc1ccc2[nH]c(O)c(N=Nc3nc(-c4ccccc4)cs3)c2c1`, the growth is 55.6%.
As to `COc1ccc(OC)c(Cn2cc(C#N)c(N)c2C(=O)c2ccc(Br)cc2)c1`, the growth is 33.8%.
In the case of `CC1=C(C)C(=O)C(N2CCSCC2)=CC1=O` it was 95.4%; in that of `N#Cc1c(-c2ccc(F)cc2)nc(SCc2ccc(F)cc2)nc1N1CCNCC1`, -88.4% (active).
In the case of `COc1ccc2[nH]cc(-c3cc4nc(-c5cn(C)c6ncccc56)cc(N)n4n3)c2c1` it was -49.5% (active); in that of `O=C1Nc2ccccc2/C1=C\c1ccc(OCC(=O)c2ccc(Br)cc2)cc1`, 73.1%; in that of `Nc1nn2c(-c3cc4ccccc4oc3=O)ccnc2c1N=Nc1ccccc1`, 92.1%.
Turning to `O=c1c(-c2nc(-c3ccccc3)c(-c3ccccc3)[nH]2)coc2ccc(F)cc12`, the growth was 53.3%.
In the case of `Cc1ccccc1Nc1nnc(-c2c[nH]c3ccccc23)o1` it was 6.24% (active).
In the case of `O=CNc1cccc(-n2cnc3cc(-c4ccc(O)cc4)ccc32)c1` it was 57.2%; in that of `CC1(C)CC(=O)C2=C(C1)OC(N)=C(c1nc3ccccc3[nH]1)C2c1ccc(Cl)cc1` (stereo not given), 85.6% and 118%.
In the case of `CN1C(=O)/C(=C\C(=O)c2cc3ccccc3oc2=O)c2ccccc21` it was 58.7%; in that of `Cc1cc(N=C(N)c2ccccc2)ccc1OCCCCCCCCn1ccnc1`, -17.5% (active); in that of `Cc1ccc(C2CC(c3ccc(NC(=S)Nc4ccccc4)cc3)=NN2c2ccc(S(N)(=O)=O)cc2)cc1` (stereo not given), 19%.
Turning to `COc1cc(CNC(=O)[C@]23CCC(C)(C)CC2C2=CCC4[C@@]5(C)CCC(OC(C)=O)C(C)(C)C5CC[C@@]4(C)[C@]2(C)CC3)ccc1OCc1cn(-c2ccc(Cl)cc2Cl)nn1` (stereo not given in full), the growth was 98.2%.
In the case of `Nc1ccc(-c2ccc3ncnc(N4CCc5cc(F)c(Cl)cc54)c3c2)cn1` it was 13.5%.

The values are drawn from PubChem BioAssay (NCI).
